Bioassay records (PubChem)
Pf growth 48h: Primary qHTS for delayed death inhibitors of the malarial parasite plastid, 48 hour incubation. P. falciparum luciferase growth in erythrocytes, 48 h. Potency, µM (doses to about 28.7 µM), without a hit: top-dose activity change, negative = inhibition, hits mostly inhibitors. 310,000 compounds, 5.9% hits. AID 504832, 2011; also: potency is read from the fitted curve at half-maximal effect
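Cell-based growth assay: transgenic P. falciparum expressing firefly luciferase, cultured in red cells within RPMI 1640 containing 0.5% w/v Albumax, 24 mM bicarbonate and gentamycin. A drop in luciferase activity indicates inhibition.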
Pf growth 96h: Primary qHTS for delayed death inhibitors of the malarial parasite plastid, 96 hour incubation | P. falciparum luciferase reporter growth, 96 h | Potency, µM (titrated, usually from 28.7 µM), inactives show at the highest dose activity change, negative = inhibition, usual class: inhibitors | 320,000 compounds, 6.9% hits | AID 504834, 2011; also: potency is read from the fitted curve at half-maximal effect
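96 h incubation, 37 C, 5% CO2, of luciferase-reporter P. falciparum-infected RBCs (2% hematocrit, 0.05% parasitemia final) with test compounds; endpoint luminescence.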
Sm TGR inh: qHTS Assay for the Inhibitors of Schistosoma Mansoni Peroxiredoxins; Schistosoma mansoni thioredoxin glutathione reductase (TGR), Q962Y6; purified TGR, DTNB reduction, TNB absorbance 405 nm; Potency, µM (series often up to 114 µM), without a hit: top-dose activity change, negative = inhibition, hits mostly inhibitors; 360,000 compounds, 3% hits; AID 485364, 2010; also: potency is read from the fitted curve at half-maximal effect; nearly all actives have a fitted effect of over 60% in size
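Kinetic colorimetric format: TGR-catalysed, NADPH-driven DTNB reduction monitored via TNB absorbance. Enzyme dispensed at 20 nM; compound exposure 15 min at room temperature before reaction start.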
Giardia FBPA inh: qHTS Assay for Inhibitors of Fructose-1,6-bisphosphate Aldolase from Giardia Lamblia | A8B2U2 | purified Giardia FBPA | Potency, µM (top dose mostly 59.6 µM), without a hit: at the highest dose activity, negative = inhibition, actives largely listed as inhibitors | 290,000 compounds, 0.71% hits | AID 2451, 2010; also: potency is read from the fitted curve at half-maximal effect; nearly all actives have a fitted effect of over 55% in size
Target sequence (A8B2U2 whole entry, looked up): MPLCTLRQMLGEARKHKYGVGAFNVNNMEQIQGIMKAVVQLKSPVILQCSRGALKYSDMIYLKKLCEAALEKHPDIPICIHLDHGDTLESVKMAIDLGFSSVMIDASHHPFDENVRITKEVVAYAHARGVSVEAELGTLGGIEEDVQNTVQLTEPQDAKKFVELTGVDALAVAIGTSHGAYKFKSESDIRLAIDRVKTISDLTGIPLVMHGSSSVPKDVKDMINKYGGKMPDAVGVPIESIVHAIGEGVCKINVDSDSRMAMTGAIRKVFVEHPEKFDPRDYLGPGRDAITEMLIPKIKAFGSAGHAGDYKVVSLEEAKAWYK
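Giardia FBPA (40 nM reagent) was preincubated 10 min at RT with compound (up to 57.5 uM final), then substrate plus GAPDH/TPI/NAD/arsenate coupling system with diaphorase/resazurin was added; resorufin fluorescence (525/598 nm) was read after 20 min.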
HCMV antiviral: qHTS Assay for inhibitors of the human cytomegalovirus (HCMV). HFF cells, HCMV-luciferase reporter, 72 h; active compounds read low. activity change, negative = inhibition, % at 57.5 µM. 410,000 compounds, 4.5% hits; in the data active = activity change below about -60%; inconclusive = no clear call, values can overlap the other calls; inactive = above about -39%
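Cell-based, HFFs, 1000 cells/well, 16 h 37C; cpds in DMSO + HCMV-luc, MOI 1 PFU/cell; 72 h 37C; OneGlo luminescence after 5 min RT; norm. to buffer vs Salinomycin 10uM.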
An asterisk follows results filed as active; ? = inconclusive; / = no result given; [ ] = another dose, or the depositor's remark. A selection: hits, their analogues and other compounds. The true share with any hit is near 14%. Unless noted, calls follow the shape of the dose curve; as a rule, active = well fitted curve in the direction sought with a large enough effect; inconclusive = small, poorly fitted or top-dose-only effect, or another doubt; inactive = no such curve, though single readings can be large; an effect the other way counts as inactive or inconclusive. % is scaled to controls: 0 for no effect and ±100 for the full control effect.

SMILES | Pf growth 48h | Pf growth 96h | Sm TGR inh | Giardia FBPA inh | HCMV antiviral
Cc1ccc(OCCC(=O)OCc2csc(CC(=O)Nc3ccccc3C)n2)cc1 | -23.8% | -20.8% | 5.6% | / | 26.9
CN(Cc1nc(Cc2ccccc2F)no1)CC1(N2CCOCC2)CCCCC1 | ? | ? | 5.9% | 5.9% | 3.5
NC(=O)[C@H]1CC2(CC(c3cccc(NC(=O)CC(c4ccccc4)c4ccccc4)c3)=NO2)CN1C(=O)c1ccccc1C(=O)c1ccccc1 (stereo partly drawn) | 9.28µM* | 8.28µM* | 1.1% | -5.9% | -10.2
CCN1CCc2nc(SCC(=O)Nc3ccc(OC)cc3)c(C#N)cc2C1 | -1.7% | 0.0% | -15.4% | -29.9% | 17.0
CCCCC1(Cc2cccc([N+](=O)[O-])c2)C(=O)N(c2ccccc2)N(c2ccccc2)C1=O | 3.7µM* | ? | 5.7% | -2.6% | -64.0*
COCCCn1c(SCC(=O)N2CCOCC2)nc2cc(Cl)ccc2c1=O | 10.4µM* | -3.9% | -7.3% | / | -4.0
CS(=O)(=O)c1ccc(C(=O)Nc2cc(S(C)(=O)=O)ccc2Cl)cc1 | 4.8% | 6.5% | -2.4% | 3.2% | ?
C(=C/c1nccc2c1[nH]c1ccccc12)/c1ccc2c(c1)OCO2 | 2.94µM* | -3.6% | -0.4% | -8.5% | 17.7
Cc1ccc(S(=O)(=O)N(C)C)cc1NC(=O)c1c(-c2c(F)cccc2Cl)noc1C | 11.7µM* | ? | -7.8% | 0.3% | ?
Cc1onc(-c2c(Cl)cccc2Cl)c1NC(=O)NNc1ccccc1 | ? | -0.5% | -11.7% | -0.6% | -8.7
CC(C)Nc1nc(NC(N)=S)nc(NC(C)(C)C)n1 | -9.0% | -20.7% | 0.0% | -8.4% | -2.8
COC(=O)C1=C(c2cccc(C#N)c2)C[C@@H]2CC[C@H]1N2C(=O)NCCOc1ccccc1 | ? | -0.8% | -6.2% | / | -39.7
COc1ccc(-n2c(N)c(C(=O)NCc3ccco3)c3nc4ccccc4nc32)cc1 | ? | ? | 44.7µM* | -19.5% | ?
C=CCCC(=O)N1C[C@H]2CON(C)[C@H]2C[C@H]1c1ccccc1Br | / | / | / | / | 2.0
CCn1cc([N+](=O)[O-])c(C(=O)N2N=C(c3ccc(Cl)c(Cl)c3)CC2c2ccccc2O)n1 (stereo not drawn) | 3.7µM* | ? | 0.0% | -6.4% | -11.8
CCCC1=Nc2cc(C(=O)NCCCN(CC)CC)ccc2Sc2ccccc21 | / | / | 5.6% | / | -10.9
CCN(CC)S(=O)(=O)c1ccc(N2CCOCC2)c(NC(=O)c2cc3ccccc3o2)c1 | / | / | / | / | -73.1*
COc1ccc(NC(=O)Nc2cc(NC(=O)Nc3ccc(OC)cc3)c(C)nc2C)cc1 | 2.7% | 36.6% | -2.2% | 0.3% | -24.8
CCc1ccc(C(=O)C(C)OC(=O)C2COc3ccccc3O2)cc1 (stereo not drawn) | 4.0% | 6.3% | -1.3% | -0.2% | -98.0*
CCn1c(COc2ccccc2C)nnc1SCC(=O)OC | 0.0% | ? | -17.2% | 0.0% | 3.1
CCCCn1c(SC(C)C(=O)NCC2CCCO2)nc2cc(C(=O)OC)ccc2c1=O (stereo not drawn) | 5.86µM* | 8.28µM* | 0.3% | / | -23.5
Nc1ncc(-c2ccccc2)c(-c2ccc(OCc3ccccc3)cc2O)n1 | 11.7µM* | ? | 11.0% | -12.7% | ?
CCOC(=O)/C=C/C(=O)Nc1ccc(S(=O)(=O)Nc2cc(C)on2)cc1 | 10.4µM* | 26.5% | 11.2µM* | / | 31.7
Cc1ccc(C)n1-c1ccc(C(=O)NCc2ccncc2)cc1 | ? | ? | 22.4µM* | -0.6% | ?
NC(=O)c1cc[n+](CC2=C(C(=O)O)N3C(=O)C(NC(=O)C(c4ccccc4)S(=O)(=O)[O-])C3SC2)cc1 (stereo not drawn) | / | / | / | -21.0% | /
SMILES | Pf growth 48h | Pf growth 96h | Sm TGR inh | Giardia FBPA inh | HCMV antiviral
COc1ccccc1C1C(C(=O)c2ccco2)=C(O)C(=O)N1c1cc(C)on1 (stereo not drawn) | -4.0% | 9.3% | 0.3% | / | ?
CCN(CC)S(=O)(=O)c1cc(NC(=O)CN2C(=O)NC(C)(c3ccccc3)C2=O)ccc1C (stereo not drawn) | -49.0% | -7.0% | 10.0% | -17.5% | 50.8
Cc1ccc(NC(=O)CN(C)S(=O)(=O)c2ccc3c(c2)CCC(=O)N3)c(C)c1 | / | / | -7.8% | / | -0.5
O=C(COc1ccccc1F)NNC(=O)Cn1c(=O)cnc2ccccc21 | -1.6% | -29.7% | 0.5% | / | 0.0
Cc1cccc(C(c2sc3nc(-c4ccco4)nn3c2O)N2CCN(c3ccccc3)CC2)c1 (stereo not drawn) | / | / | -1.2% | / | 15.4
CCCCCCNc1c([N+](=O)[O-])c(=O)sc2ccccc12 | 7.38µM* | -9.6% | -6.9% | 8.5% | ?
COc1ccc(-c2n(-c3ccccn3)c3ccccc3[n+]2-c2ccccn2)cc1 | 10.4µM* | 4.15µM* | 1.8% | 0.8% | ?
CC(C)Oc1ccc(S(=O)(=O)N2CCOCC2)cc1NC(=O)c1ccc(N2CCCC2=O)cc1 | 4.15µM* | 1.31µM* | 2.3% | / | -24.0
Cc1cccc(-c2nn3c(=O)cc(CN4CCN(C(=O)/C=C/c5ccccc5)CC4)nc3s2)c1 | / | / | -7.7% | / | -0.1
CCN(CC)CCNc1ncnc2c1[nH]c1ccc(OC)cc12 | 3.5% | 2.2% | 4.2% | 6.2% | /
CC(=O)c1ccc2c(c1)C1C(Cl)C(Sc3ccccc3[N+](=O)[O-])CC1C(c1ccccc1)N2 (stereo not drawn) | ? | ? | -7.7% | -8.9% | -38.7
COc1ccc(CN2C(=NC(=O)COc3ccccc3)SC3CS(=O)(=O)CC32)cc1 (stereo not drawn) | ? | ? | -3.2% | / | -32.9
CCn1c(SCC(=O)Nc2ccc(OC)cc2OC)nc2nc3c(cc2c1=O)COC(C)(C)C3 | ? | 8.28µM* | 0.3% | 0.2% | ?
Cc1ccc(C(=O)N2CC=C(c3ccccc3)CC2)s1 | 10.4µM* | 1.4% | 3.1% | / | ?
CN(C)[C@@H]1C(=O)C(C(N)=O)=C(O)[C@]2(O)C(=O)C3=C(O)c4c(O)ccc(Cl)c4[C@H](O)[C@H]3C[C@@H]12 | 6.75µM* | 3.38µM* | / | -19.3%[21.7 µM] | /
Cc1nn(-c2cccc([N+](=O)[O-])c2)c(N)c1-c1ccccc1 | 187.6% | 82.7% | -1.4% | -5.5% | -61.3*
C[C@H](CO)N1C[C@H](C)[C@H](CN(C)Cc2ccccc2)Oc2ncc(Br)cc2C1=O | / | / | / | / | -3.5
COc1ccc([C@]2(C(C)C)ON(c3ccccc3C(F)(F)F)C2=O)cc1 | 1.04µM* | 2.08µM* | -12.4% | / | 2.4
O=C(CN1C(=O)c2cccnc2Oc2ccc(Cl)cc21)Nc1cccc(C(F)(F)F)c1 | / | / | 0.9% | / | 0.0
